Source: PubChem BioAssay AID1159580 (chemical genetic matrix, 2015)
Screen size: about 5,500 compounds; about 2,000 (36%) were called active. About 18% were inconclusive and are not listed. No stated cut-off is given here; in the data, active means normalized growth mostly below about 0.91 (no sharp cut-off); inconclusive means no clear call, values can overlap the other calls; inactive means mostly above about 0.92. The list shows a part of the results.

Assay: chemical genetic growth profiling, strain panel (AID 1159580);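 further: tested at 20 µM; growth read once vehicle control cultures reached saturation at 30 °C; 1 = growth at the plate median or of vehicle wells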
Details: S. cerevisiae deletion strains, growth OD
[1] = locus YAL021C, strain ccr4, stronger effect = lower value
[2] = locus YAL026C, strain drs2, stronger effect = lower value
[3] = locus YAL030W, strain snc1, stronger effect = lower value
[4] = locus YBL061C, strain skt5, stronger effect = lower value
[5] = locus YBR009C, strain hhf1, stronger effect = lower value
[6] = locus YBR023C, strain chs3, stronger effect = lower value
[7] = locus YBR171W, strain sec66, stronger effect = lower value
[8] = locus YBR231C, strain swc5, stronger effect = lower value
[9] = locus YBR279W, strain paf1, stronger effect = lower value
[10] = locus YCL011C, strain gbp2, stronger effect = lower value
[11] = locus YCL016C, strain dcc1, stronger effect = lower value
[12] = locus YCL069W, strain vba3, stronger effect = lower value
[13] = locus YCR088W, strain abp1, stronger effect = lower value
[14] = locus YDL005C, strain med2, stronger effect = lower value
[15] = locus YDL040C, strain nat1, stronger effect = lower value
[16] = locus YDR001C, strain nth1, stronger effect = lower value
[17] = locus YDR069C, strain doa4, stronger effect = lower value
[18] = locus YDR137W, strain rgp1, stronger effect = lower value
[19] = locus YDR159W, strain sac3, stronger effect = lower value
[20] = locus YDR297W, strain sur2, stronger effect = lower value
[21] = locus YDR334W, strain swr1, stronger effect = lower value
[22] = locus YDR335W, strain msn5, stronger effect = lower value
[23] = locus YDR392W, strain spt3, stronger effect = lower value
[24] = locus YEL003W, strain gim4, stronger effect = lower value
[25] = locus YEL037C, strain rad23, stronger effect = lower value
[26] = locus YEL061C, strain CIN8 (second series), stronger effect = lower value
[27] = locus YER015W, strain faa2, stronger effect = lower value
[28] = locus YER016W, strain bim1, stronger effect = lower value
[29] = locus YER111C, strain swi4, stronger effect = lower value
[30] = locus YER155C, strain BEM2 (second series), stronger effect = lower value
[31] = locus YFR010W, strain ubp6, stronger effect = lower value
[32] = locus YGL167C, strain pmr1, stronger effect = lower value
[33] = locus YGL173C, strain kem1, stronger effect = lower value
[34] = locus YGL227W, strain vid30, stronger effect = lower value
[35] = locus YGL240W, strain doc1, stronger effect = lower value
[36] = locus YGL253W, strain hxk2, stronger effect = lower value
[37] = locus YHR013C, strain ard1, stronger effect = lower value
[38] = locus YHR027C, strain rpn1, stronger effect = lower value
[39] = locus YHR030C, strain SLT2, stronger effect = lower value
[40] = locus YHR079C, strain IRE1, stronger effect = lower value
[41] = locus YHR142W, strain chs7, stronger effect = lower value
[42] = locus YJL092W, strain hpr5, stronger effect = lower value
[43] = locus YJL095W, strain BCK1 (second series), stronger effect = lower value
[44] = locus YJL095W, strain BCK1, stronger effect = lower value
[45] = locus YJL115W, strain asf1, stronger effect = lower value
[46] = locus YJL129C, strain trk1, stronger effect = lower value
[47] = locus YJL154C, strain vps35, stronger effect = lower value
[48] = locus YJL164C, strain tpk1, stronger effect = lower value
[49] = locus YJL166W, strain qcr8, stronger effect = lower value
[50] = locus YJL187C, strain SWE1, stronger effect = lower value
[51] = locus YJR066W, strain TOR1, stronger effect = lower value
[52] = locus YKL160W, strain elf1, stronger effect = lower value
[53] = locus YKR026C, strain gcn3, stronger effect = lower value
[54] = locus YKR091W, strain srl3, stronger effect = lower value
[55] = locus YLL001W, strain dnm1, stronger effect = lower value
[56] = locus YLL026W, stronger effect = lower value
[57] = locus YLL041C, strain sdh2, stronger effect = lower value
[58] = locus YLR027C, strain aat2, stronger effect = lower value
[59] = locus YLR221C, strain rsa3, stronger effect = lower value
[60] = locus YLR258W, strain gsy2, stronger effect = lower value
[61] = locus YLR262C, strain YPT6 (second series), stronger effect = lower value
[62] = locus YLR320W, strain mms22, stronger effect = lower value
[63] = locus YLR342W, strain FKS1, stronger effect = lower value
[64] = locus YLR357W, strain rsc2, stronger effect = lower value
[65] = locus YLR370C, strain arc18, stronger effect = lower value
[66] = locus YLR384C, strain iki3, stronger effect = lower value
[67] = locus YML120C, strain ndi1, stronger effect = lower value
[68] = locus YMR058W, strain fet3, stronger effect = lower value
[69] = locus YMR125W, strain sto1, stronger effect = lower value
[70] = locus YMR129W, stronger effect = lower value
[71] = locus YMR205C, strain PFK2, stronger effect = lower value
[72] = locus YMR231W, strain pep5, stronger effect = lower value
[73] = locus YNL071W, strain lat1, stronger effect = lower value
[74] = locus YNL183C, strain NPR1, stronger effect = lower value
[75] = locus YNL209W, strain ssb2, stronger effect = lower value
[76] = locus YNL248C, strain rpa49, stronger effect = lower value
[77] = locus YNL322C, strain KRE1 (second series), stronger effect = lower value
[78] = locus YNR049C, strain mso1, stronger effect = lower value
[79] = locus YOR001W, strain rrp6, stronger effect = lower value
[80] = locus YOR070C, strain gyp1, stronger effect = lower value
[81] = locus YOR080W, strain dia2, stronger effect = lower value
[82] = locus YOR083W, strain WHI5, stronger effect = lower value
[83] = locus YOR106W, strain vam3, stronger effect = lower value
[84] = locus YOR231W, strain MKK1, stronger effect = lower value
[85] = locus YOR265W, strain rbl2, stronger effect = lower value
[86] = locus YOR270C, strain vph1, stronger effect = lower value
[87] = locus YOR290C, strain snf2, stronger effect = lower value
[88] = locus YPL051W, strain arl3, stronger effect = lower value
[89] = locus YPL078C, strain atp4, stronger effect = lower value
[90] = locus YPL106C, strain sse1, stronger effect = lower value
[91] = locus YPL240C, strain hsp82, stronger effect = lower value
[92] = locus YPL256C, strain CLN2, stronger effect = lower value

Measured: normalized growth

NCCC1CCCC(CCN)N1 (stereo not drawn)
inactive: locus YAL013W, strain DEP1, stronger effect = lower value 1.01 | locus YAL040C, strain CLN3, stronger effect = lower value 1.01 | locus YCL061C, strain MRC1 (second series), stronger effect = lower value 1.01 | locus YDR363W, strain ESC2, stronger effect = lower value 1.01 | locus YER002W, strain NOP16, stronger effect = lower value 0.995 | locus YGR078C, strain PAC10, stronger effect = lower value 1.02 | locus YGR229C, strain SMI1, stronger effect = lower value 1.01 | locus YJR075W, strain HOC1, stronger effect = lower value 1.01 | locus YNL153C, strain GIM3, stronger effect = lower value 1.01 | locus YNL175C, strain NOP13, stronger effect = lower value 1 | locus YNL197C, strain WHI3, stronger effect = lower value 1 | locus YNL224C, strain SQS1, stronger effect = lower value 1 | locus YOR083W, strain WHI5 (second series), stronger effect = lower value 1.01 | locus YPL055C, strain LGE1, stronger effect = lower value 1.02 | locus YPL241C, strain CIN2, stronger effect = lower value 1.01

COc1ccc2nc(S(=O)Cc3ncc(C)c(OC)c3C)[nH]c2c1 (stereo not drawn)
inactive: [2] 1 | [3] 1.02 | [4] 1.01 | [6] 0.957 | [7] 1.02 | [8] 0.953 | [10] 1.01 | [11] 0.962 | locus YCL061C, strain MRC1, stronger effect = lower value 1.01 | [12] 1.02 | [13] 1.02 | [14] 1.02 | [15] 1.02 | [16] 1.02 | [18] 0.907 | [19] 0.975 | locus YDR195W, strain ref2 1.02 | [20] 1.01 | [21] 1.01 | [22] 1 | [24] 1.01 | [25] 1.02 | [26] 1.02 | [27] 0.987 | [28] 1.02 | [29] 1.02 | [31] 0.999 | [32] 1.02 | [33] 1.01 | [34] 1.02 | [35] 0.934 | [36] 1.01 | [38] 1.01 | [40] 0.885 | [41] 1.01 | [42] 1.02 | [43] 1.02 | [45] 1.02 | [46] 0.994 | [47] 1.02 | [48] 0.942 | [49] 0.911 | [50] 0.998 | [51] 0.879 | [52] 0.941 | [53] 1.01 | [54] 1.02 | [55] 1.01 | [56] 0.983 | [57] 1.02 | [58] 0.948 | [60] 0.989 | [63] 1.01 | [64] 1 | [65] 1.02 | [66] 1.03 | [67] 0.975 | [68] 0.999 | [69] 1.01 | [70] 1.03 | [71] 0.915 | [72] 1.01 | [74] 0.86 | [75] 0.98 | [76] 1.02 | [77] 1.03 | [78] 1.02 | [79] 0.996 | [81] 1.01 | [82] 0.984 | [84] 1.04 | [85] 0.995 | [86] 0.994 | [87] 0.991 | [89] 0.989 | [90] 1 | [91] 1.01 | [92] 0.988
active: [1] 0.795 | [5] 0.907 | [9] 0.913 | [17] 0.812 | [23] 0.556 | [30] 0.812 | [37] 0.753 | [39] 0.791 | [44] 0.752 | [59] 0.904 | [61] 0.857 | [62] 0.765 | [73] 0.702 | [80] 0.897 | [83] 0.857 | [88] 0.846

COc1ccnc(CS(=O)c2nc3ccc(OC(F)F)cc3[nH]2)c1OC (stereo not drawn)
inactive: [1] 0.993 | [2] 1.04 | [3] 1.02 | [4] 1.04 | [5] 0.991 | [6] 1.04 | [7] 1.03 | [8] 1.01 | [9] 1.04 | [10] 1.02 | [11] 1.03 | [12] 1.02 | [13] 1.03 | [14] 1.02 | [15] 1.03 | [16] 1.02 | [17] 1.02 | [18] 1.05 | [19] 0.94 | locus YDR195W, strain ref2 1.01 | [20] 1.02 | [21] 1.03 | [22] 1.05 | [23] 0.925 | [24] 1.02 | [25] 1.03 | [26] 1.02 | [27] 1.03 | [28] 1.04 | [29] 1.05 | [30] 0.917 | [31] 1.01 | [32] 1.02 | [33] 0.989 | [34] 1.03 | [35] 0.977 | [36] 1.05 | [37] 1.05 | [38] 0.989 | [39] 0.864 | [40] 0.946 | [41] 1.05 | [42] 1.01 | [43] 1.02 | [44] 0.89 | [45] 1.02 | [46] 1.03 | [47] 1.02 | [48] 1 | [49] 0.989 | [50] 1.01 | [51] 0.922 | [52] 1.03 | [53] 1.04 | [54] 1.03 | [55] 0.98 | [56] 1.02 | [57] 1.01 | [58] 1.01 | locus YLR113W, strain HOG1, stronger effect = lower value 0.926 | [59] 0.982 | [60] 1.04 | [61] 1.01 | [62] 0.936 | [63] 1.02 | [64] 1 | [65] 1.03 | [66] 1.01 | [67] 1 | [68] 1.04 | [69] 1.02 | [70] 1.03 | [71] 1.01 | [72] 1.03 | [73] 1.02 | [74] 0.868 | [75] 1.02 | [76] 1.06 | [77] 1.05 | [78] 1.03 | [79] 1 | [80] 1.02 | [81] 1.04 | [82] 0.995 | [83] 1.02 | [84] 0.953 | [85] 1 | [86] 1.2 | [87] 1.06 | [88] 1 | [89] 1.04 | [90] 1.03 | [91] 1.03 | [92] 0.969
